# Legend:
# [1] = target: T1, Serine/threonine-protein kinase Sgk2 (Homo sapiens) (UniProt Q9HBY8); conditions: at 1 µM
# T1 sequence (whole entry): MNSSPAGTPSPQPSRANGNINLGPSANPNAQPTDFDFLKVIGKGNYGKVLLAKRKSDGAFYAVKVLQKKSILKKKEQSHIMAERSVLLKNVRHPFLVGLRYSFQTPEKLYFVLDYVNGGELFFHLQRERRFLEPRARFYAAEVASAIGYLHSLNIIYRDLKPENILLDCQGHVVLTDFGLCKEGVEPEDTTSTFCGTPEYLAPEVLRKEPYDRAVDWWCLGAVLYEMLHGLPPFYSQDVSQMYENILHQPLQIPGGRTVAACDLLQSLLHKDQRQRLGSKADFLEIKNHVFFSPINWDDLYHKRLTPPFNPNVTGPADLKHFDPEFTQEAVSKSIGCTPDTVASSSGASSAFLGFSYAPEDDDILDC
# [2] = target: T1, Serine/threonine-protein kinase Sgk2 (Homo sapiens); conditions: at 10 µM
# [3] = target: T2, Serine/threonine-protein kinase Sgk3 (Homo sapiens) (UniProt Q96BR1); conditions: at 1 µM
# T2 sequence (whole entry): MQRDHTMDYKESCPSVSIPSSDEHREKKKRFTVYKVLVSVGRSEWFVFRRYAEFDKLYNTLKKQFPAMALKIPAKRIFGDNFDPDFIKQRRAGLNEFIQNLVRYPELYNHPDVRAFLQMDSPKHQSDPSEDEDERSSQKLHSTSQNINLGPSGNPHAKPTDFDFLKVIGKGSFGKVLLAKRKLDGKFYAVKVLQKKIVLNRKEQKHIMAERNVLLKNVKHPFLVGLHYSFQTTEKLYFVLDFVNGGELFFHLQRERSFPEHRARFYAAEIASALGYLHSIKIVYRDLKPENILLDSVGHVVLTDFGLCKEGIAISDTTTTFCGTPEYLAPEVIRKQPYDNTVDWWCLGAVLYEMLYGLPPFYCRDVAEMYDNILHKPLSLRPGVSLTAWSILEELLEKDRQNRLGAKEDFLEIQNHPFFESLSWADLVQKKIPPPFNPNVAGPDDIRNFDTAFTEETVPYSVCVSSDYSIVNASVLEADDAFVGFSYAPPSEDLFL
# [4] = target: T2, Serine/threonine-protein kinase Sgk3 (Homo sapiens); conditions: at 10 µM
# [5] = target: Serine/threonine-protein kinase SIK1 (Homo sapiens) (UniProt P57059); conditions: at 1 µM
# [6] = target: Serine/threonine-protein kinase SIK1 (Homo sapiens) (UniProt P57059); conditions: at 10 µM
# [7] = target: SRSF protein kinase 1 (Homo sapiens) (UniProt Q96SB4); conditions: at 1 µM
# [8] = target: SRSF protein kinase 1 (Homo sapiens) (UniProt Q96SB4); conditions: at 10 µM
# [9] = target: Tyrosine-protein kinase SYK (Homo sapiens) (UniProt P43405); conditions: at 1 µM
# [10] = target: Tyrosine-protein kinase SYK (Homo sapiens) (UniProt P43405); conditions: at 10 µM
# [11] = target: T3, Mitogen-activated protein kinase kinase kinase 7 (Homo sapiens) (UniProt O43318); conditions: at 1 µM
# T3 sequence (whole entry): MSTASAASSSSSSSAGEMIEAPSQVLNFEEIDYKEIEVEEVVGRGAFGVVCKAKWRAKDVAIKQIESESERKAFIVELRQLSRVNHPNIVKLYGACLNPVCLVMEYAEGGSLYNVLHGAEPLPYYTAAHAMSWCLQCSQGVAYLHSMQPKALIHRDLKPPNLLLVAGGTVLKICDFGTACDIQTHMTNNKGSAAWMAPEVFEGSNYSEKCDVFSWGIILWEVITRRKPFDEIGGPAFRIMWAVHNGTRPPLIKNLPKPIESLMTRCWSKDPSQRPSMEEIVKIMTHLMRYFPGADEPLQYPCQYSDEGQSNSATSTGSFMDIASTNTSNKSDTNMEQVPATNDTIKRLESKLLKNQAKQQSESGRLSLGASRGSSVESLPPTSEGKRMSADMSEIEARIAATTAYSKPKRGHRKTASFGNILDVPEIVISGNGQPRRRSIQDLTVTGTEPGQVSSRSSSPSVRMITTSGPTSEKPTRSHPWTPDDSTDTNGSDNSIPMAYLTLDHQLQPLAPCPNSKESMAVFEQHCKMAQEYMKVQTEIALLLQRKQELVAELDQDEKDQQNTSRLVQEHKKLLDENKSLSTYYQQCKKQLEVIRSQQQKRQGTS
# [12] = target: T3, Mitogen-activated protein kinase kinase kinase 7 (Homo sapiens); conditions: at 10 µM
# [13] = target: T4, Serine/threonine-protein kinase TAO1 (Homo sapiens) (UniProt Q7L7X3); conditions: at 1 µM
# T4 sequence (whole entry): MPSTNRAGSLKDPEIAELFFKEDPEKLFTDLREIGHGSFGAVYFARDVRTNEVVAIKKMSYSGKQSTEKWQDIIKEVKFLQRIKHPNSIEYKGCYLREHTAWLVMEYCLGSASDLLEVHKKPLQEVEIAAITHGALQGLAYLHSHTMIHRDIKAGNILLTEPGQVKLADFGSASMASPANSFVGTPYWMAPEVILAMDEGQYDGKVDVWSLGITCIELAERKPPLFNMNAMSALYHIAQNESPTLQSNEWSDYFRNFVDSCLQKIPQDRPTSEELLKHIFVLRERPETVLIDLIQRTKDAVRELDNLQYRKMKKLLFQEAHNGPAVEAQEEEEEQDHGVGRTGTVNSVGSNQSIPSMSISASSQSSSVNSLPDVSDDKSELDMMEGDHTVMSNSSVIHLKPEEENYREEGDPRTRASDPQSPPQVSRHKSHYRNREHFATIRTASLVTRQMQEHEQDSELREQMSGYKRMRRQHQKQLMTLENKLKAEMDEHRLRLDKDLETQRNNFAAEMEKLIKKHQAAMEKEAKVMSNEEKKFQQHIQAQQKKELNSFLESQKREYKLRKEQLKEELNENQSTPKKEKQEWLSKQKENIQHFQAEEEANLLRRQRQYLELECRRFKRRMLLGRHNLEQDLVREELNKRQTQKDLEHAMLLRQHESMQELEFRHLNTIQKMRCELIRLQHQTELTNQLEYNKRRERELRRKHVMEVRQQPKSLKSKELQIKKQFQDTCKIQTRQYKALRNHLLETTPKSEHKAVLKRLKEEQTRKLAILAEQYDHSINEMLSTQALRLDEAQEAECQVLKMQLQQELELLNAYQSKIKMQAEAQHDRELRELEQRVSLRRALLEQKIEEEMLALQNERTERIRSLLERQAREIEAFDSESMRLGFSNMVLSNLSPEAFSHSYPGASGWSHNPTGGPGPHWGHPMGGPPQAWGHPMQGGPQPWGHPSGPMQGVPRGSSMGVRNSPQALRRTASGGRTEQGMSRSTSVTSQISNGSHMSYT
# [14] = target: T4, Serine/threonine-protein kinase TAO1 (Homo sapiens); conditions: at 10 µM
# [15] = target: SRSF protein kinase 2 (Homo sapiens) (UniProt P78362); conditions: at 1 µM
# [16] = target: SRSF protein kinase 2 (Homo sapiens) (UniProt P78362); conditions: at 10 µM
# [17] = target: Serine/threonine-protein kinase 33 (Homo sapiens) (UniProt Q9BYT3); conditions: at 1 µM
# [18] = target: Serine/threonine-protein kinase 33 (Homo sapiens) (UniProt Q9BYT3); conditions: at 10 µM
# [19] = target: Serine/threonine-protein kinase PLK2 (Homo sapiens) (UniProt Q9NYY3); conditions: at 10 µM
# Serine/threonine-protein kinase PLK2 (Homo sapiens), sequence (Q9NYY3 whole entry, looked up): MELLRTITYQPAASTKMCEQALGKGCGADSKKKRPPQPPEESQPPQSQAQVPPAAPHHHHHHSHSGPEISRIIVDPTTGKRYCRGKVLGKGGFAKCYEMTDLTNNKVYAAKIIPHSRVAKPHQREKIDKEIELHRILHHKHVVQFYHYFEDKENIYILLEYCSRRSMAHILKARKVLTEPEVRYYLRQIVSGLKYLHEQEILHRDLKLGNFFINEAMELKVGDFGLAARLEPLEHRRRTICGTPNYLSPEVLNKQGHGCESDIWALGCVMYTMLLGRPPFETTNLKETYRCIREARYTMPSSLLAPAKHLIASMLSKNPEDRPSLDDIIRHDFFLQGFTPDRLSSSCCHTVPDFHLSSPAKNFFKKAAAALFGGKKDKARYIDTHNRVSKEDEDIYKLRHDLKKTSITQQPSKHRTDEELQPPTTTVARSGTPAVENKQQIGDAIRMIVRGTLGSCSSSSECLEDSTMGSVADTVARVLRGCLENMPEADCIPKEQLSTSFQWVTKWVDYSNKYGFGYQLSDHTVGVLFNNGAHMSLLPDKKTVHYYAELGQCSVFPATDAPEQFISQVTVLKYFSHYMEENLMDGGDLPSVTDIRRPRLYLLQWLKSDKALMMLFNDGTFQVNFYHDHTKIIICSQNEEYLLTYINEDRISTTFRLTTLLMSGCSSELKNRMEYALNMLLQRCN
# Serine/threonine-protein kinase SIK1 (Homo sapiens), sequence (P57059 whole entry): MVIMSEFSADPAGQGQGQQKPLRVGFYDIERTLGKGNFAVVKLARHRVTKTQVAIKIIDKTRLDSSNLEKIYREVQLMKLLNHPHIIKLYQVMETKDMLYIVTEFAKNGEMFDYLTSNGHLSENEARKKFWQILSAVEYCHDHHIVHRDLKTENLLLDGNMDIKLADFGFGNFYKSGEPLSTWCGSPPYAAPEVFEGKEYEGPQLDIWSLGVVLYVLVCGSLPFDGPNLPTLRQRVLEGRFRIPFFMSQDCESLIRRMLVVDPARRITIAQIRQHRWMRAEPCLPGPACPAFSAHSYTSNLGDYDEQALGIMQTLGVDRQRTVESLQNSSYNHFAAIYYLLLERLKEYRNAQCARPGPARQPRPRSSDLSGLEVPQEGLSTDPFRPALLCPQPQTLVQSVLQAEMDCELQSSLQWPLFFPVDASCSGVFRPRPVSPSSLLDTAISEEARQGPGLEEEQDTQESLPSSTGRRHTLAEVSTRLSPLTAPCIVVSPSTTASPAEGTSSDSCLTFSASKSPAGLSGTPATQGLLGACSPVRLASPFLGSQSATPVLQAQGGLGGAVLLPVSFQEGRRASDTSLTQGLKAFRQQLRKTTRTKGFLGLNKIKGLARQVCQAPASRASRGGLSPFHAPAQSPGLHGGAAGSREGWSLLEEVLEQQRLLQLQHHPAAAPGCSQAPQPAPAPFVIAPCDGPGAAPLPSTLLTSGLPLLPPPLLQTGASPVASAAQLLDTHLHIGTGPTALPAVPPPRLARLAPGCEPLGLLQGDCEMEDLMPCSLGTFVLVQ
# SRSF protein kinase 1 (Homo sapiens), sequence (Q96SB4 whole entry): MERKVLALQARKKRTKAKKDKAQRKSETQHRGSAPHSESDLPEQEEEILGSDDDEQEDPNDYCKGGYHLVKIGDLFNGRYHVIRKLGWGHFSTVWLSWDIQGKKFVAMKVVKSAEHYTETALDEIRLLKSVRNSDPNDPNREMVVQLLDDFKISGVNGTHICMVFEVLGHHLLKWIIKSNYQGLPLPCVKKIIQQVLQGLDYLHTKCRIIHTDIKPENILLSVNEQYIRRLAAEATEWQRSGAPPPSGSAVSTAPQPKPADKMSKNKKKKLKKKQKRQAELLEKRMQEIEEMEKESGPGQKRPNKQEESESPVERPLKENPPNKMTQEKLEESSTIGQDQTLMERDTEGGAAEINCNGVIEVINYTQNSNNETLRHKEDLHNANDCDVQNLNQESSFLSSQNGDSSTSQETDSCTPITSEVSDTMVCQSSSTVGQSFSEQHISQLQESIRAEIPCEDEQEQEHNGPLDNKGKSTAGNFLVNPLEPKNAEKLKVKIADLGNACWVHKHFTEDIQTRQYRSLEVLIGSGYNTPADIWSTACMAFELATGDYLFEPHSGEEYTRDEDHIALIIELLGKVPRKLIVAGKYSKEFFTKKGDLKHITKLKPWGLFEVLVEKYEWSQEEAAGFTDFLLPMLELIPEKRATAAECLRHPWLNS
# Serine/threonine-protein kinase 33 (Homo sapiens), sequence (Q9BYT3 whole entry, looked up): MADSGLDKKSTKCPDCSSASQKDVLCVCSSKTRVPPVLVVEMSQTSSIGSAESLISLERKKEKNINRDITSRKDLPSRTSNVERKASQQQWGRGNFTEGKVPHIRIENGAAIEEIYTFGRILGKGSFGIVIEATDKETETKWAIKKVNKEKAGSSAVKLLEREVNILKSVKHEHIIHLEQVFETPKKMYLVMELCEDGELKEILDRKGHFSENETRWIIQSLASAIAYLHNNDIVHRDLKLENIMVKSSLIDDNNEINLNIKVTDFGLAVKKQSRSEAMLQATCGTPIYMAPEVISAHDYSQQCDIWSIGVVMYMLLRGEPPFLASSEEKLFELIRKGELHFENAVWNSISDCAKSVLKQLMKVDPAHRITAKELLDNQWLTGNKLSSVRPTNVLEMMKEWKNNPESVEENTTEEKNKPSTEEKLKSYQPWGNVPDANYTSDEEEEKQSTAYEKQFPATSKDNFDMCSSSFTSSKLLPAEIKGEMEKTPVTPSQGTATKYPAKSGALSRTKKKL
# SRSF protein kinase 2 (Homo sapiens), sequence (P78362 whole entry, looked up): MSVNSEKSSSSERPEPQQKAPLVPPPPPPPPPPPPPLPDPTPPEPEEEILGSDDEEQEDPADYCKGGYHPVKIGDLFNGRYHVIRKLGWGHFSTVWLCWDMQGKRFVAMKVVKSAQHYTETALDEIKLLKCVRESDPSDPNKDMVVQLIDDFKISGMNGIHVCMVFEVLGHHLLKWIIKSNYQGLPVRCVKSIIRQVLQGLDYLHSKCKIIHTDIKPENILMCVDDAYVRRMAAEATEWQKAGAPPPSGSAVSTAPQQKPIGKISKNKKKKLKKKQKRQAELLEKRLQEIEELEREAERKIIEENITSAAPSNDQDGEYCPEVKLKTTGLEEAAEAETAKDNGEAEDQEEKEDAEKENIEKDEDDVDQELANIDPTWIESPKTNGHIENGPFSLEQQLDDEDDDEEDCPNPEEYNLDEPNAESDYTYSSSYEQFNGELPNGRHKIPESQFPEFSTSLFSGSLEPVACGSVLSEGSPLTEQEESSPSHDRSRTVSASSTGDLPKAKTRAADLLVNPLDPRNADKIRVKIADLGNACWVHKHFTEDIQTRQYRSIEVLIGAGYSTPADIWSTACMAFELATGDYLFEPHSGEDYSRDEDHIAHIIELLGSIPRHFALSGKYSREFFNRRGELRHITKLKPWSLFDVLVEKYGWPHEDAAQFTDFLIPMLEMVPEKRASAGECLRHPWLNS
compound,measurement,setting,value
O=C1NC(=O)c2c1c1c3ccccc3n3c1c1c2c2ccccc2n1C1CCC3O1,residual activity,[1],77%
same,residual activity,[2],61%
same,residual activity,[3],98%
same,residual activity,[4],80%
same,residual activity,[5],123%
same,residual activity,[6],74%
same,residual activity,[7],92%
same,residual activity,[8],83%
same,residual activity,[9],90%
same,residual activity,[10],80%
same,residual activity,[11],88%
same,residual activity,[12],89%
same,residual activity,[13],75%
same,residual activity,[14],69%
COc1cc2ncnc(Nc3ccc(NC(=O)c4ccccc4)cc3)c2cc1OC,residual activity,[3],96%
COC(=O)[C@@]1(O)C[C@H]2O[C@]1(C)n1c3ccccc3c3c4c(c5c6ccccc6n2c5c31)C(=O)NC4,residual activity,[1],7%
same,residual activity,[2],1%
same,residual activity,[3],47%
same,residual activity,[4],13%
same,residual activity,[5],0%
same,residual activity,[6],0%
same,residual activity,[7],67%
same,residual activity,[8],14%
same,residual activity,[15],97%
same,residual activity,[16],52%
same,residual activity,[17],7%
same,residual activity,[18],0%
same,residual activity,[19],36%
same,residual activity,[9],1%
same,residual activity,[10],2%
same,residual activity,[11],-1%
same,residual activity,[12],-5%
same,residual activity,[13],5%
same,residual activity,[14],3%
COc1cc2ncnc(Nc3ccc(Oc4ccccc4)cc3)c2cc1OC,residual activity,[3],110%
Cn1sc(=O)n(Cc2ccccc2)c1=O,residual activity,[3],99%
CCCCc1c(-c2ccc(O)cc2)[nH]c2nccnc12,residual activity,[3],98%
O=c1cc(N2CCOCC2)oc2c1ccc1ccccc12,residual activity,[3],97%
CCN1/C(=C/C(C)=O)Sc2ccc(OC)cc21,residual activity,[3],100%
Nc1nc(Nc2ccc(S(N)(=O)=O)cc2)nn1C(=S)Nc1c(F)cccc1F,residual activity,[3],88%
O=C1NC(=O)c2c1c1c3ccccc3[nH]c1c1[nH]c3cc(Br)ccc3c21,residual activity,[3],96%
CC[n+]1c(/C=C/N(C)c2ccccc2)n(-c2ccccc2)c2ccc(-c3nc4ccccc4s3)cc21,residual activity,[3],99%
N#C/C(=C(\N)Sc1ccc(N)cc1)c1ccccc1C(F)(F)F,residual activity,[3],102%
O=Nc1c(-c2c(O)[nH]c3ccccc23)[nH]c2ccccc12,residual activity,[3],89%
CCN(CC)CCNC(=O)c1c(C)[nH]c(/C=C2\C(=O)Nc3ccc(Cl)cc32)c1C,residual activity,[3],115%
CN(C)CCCn1cc(C2=C(c3c[nH]c4ccccc34)C(=O)NC2=O)c2ccccc21,residual activity,[3],101%
Cc1cc(Nc2nc(-c3ccccc3)nc3ccccc23)n[nH]1,residual activity,[3],107%
c1ccc(-c2n[nH]c3c2oc2ccccc23)cc1,residual activity,[3],94%
O=C(c1ccccc1)c1ccc(N2CCOCC2)cc1O,residual activity,[3],97%
CC(C)(C)n1nc(Cc2cccc3ccccc23)c2c(N)ncnc21,residual activity,[3],106%
Cn1nc2c3c(cccc31)C(=O)c1ccccc1-2,residual activity,[3],79%
O=C(Nc1cccc(Nc2cc(Nc3cccc(C(F)(F)F)c3)ncn2)c1)C1CC1,residual activity,[3],96%
COc1ccc(C(=O)Nc2sc3c(c2C(N)=O)CCCC3)cc1OC,residual activity,[3],74%
Cn1cnc2cc3c(Nc4cccc(Br)c4)ncnc3cc21,residual activity,[3],107%
Cn1cc(/C=C2\C(=O)Nc3ccc(S(N)(=O)=O)cc32)c2ccccc21,residual activity,[3],112%
O=C(Nc1cccc(Nc2nccc(Nc3cccc(C(F)(F)F)c3)n2)c1)C1CC1,residual activity,[3],126%
COc1cc2nccc(Oc3ccc(NC(=S)NC(=O)c4ccccc4C)cc3)c2cc1OC,residual activity,[3],97%
COc1cc2ncnc(N3CCN(C(=O)Nc4ccc(Oc5ccccc5)cc4)CC3)c2cc1OC,residual activity,[3],104%
Oc1ccc(Nc2nc(-c3ccc(Cl)cc3)cs2)cc1,residual activity,[3],112%
NCCNc1ncc(C(N)=O)c(Nc2cccc(C(F)(F)F)c2)n1,residual activity,[3],82%
CCC(=O)Nc1ccc2ncnc(Nc3cccc(Br)c3)c2c1,residual activity,[3],105%
Cc1cncc2cccc(S(=O)(=O)N3CCCN(C(=O)CN)C[C@H]3C)c12,residual activity,[3],93%
CO[C@H]1[C@@H](OC)C[C@H](C)[C@@H](OC)C2=CC(=O)C=C(NC(=O)/C(C)=C/C=C/[C@H](OC)[C@@H](OC(N)=O)/C(C)=C/[C@@H]1C)C2=O,residual activity,[3],95%
Nc1nc(Nc2ccc(S(N)(=O)=O)cc2)nn1C(=O)c1c(F)cccc1F,residual activity,[3],106%
Cc1ccc(S(=O)(=O)/C=C/C#N)cc1,residual activity,[3],103%
CCCCc1c(-c2ccc(OC)cc2)[nH]c2nccnc12,residual activity,[3],100%
CC(C)[C@H](CO)Nc1nc(Nc2cccc(Cl)c2)c2ncn(C(C)C)c2n1,residual activity,[6],16%
same,residual activity,[7],52%
same,residual activity,[8],-1%
same,residual activity,[11],73%
COc1cc(OC)c(/C=C2\C(=O)Nc3ccccc32)c(OC)c1,residual activity,[6],93%
same,residual activity,[11],92%
O=C1c2ccccc2-c2nc3nnnn3nc21,residual activity,[7],107%
same,residual activity,[8],111%

# Reference: ChEMBL document CHEMBL2218924, “A broad activity screen in support of a chemogenomic map for kinase signalling research and drug discovery” (Biochem J, 2013)
